# PubChem BioAssay (NCATS)
# Inconclusive results are not listed. Where a call stands in place of a potency, no number is given. Values without a mark were called inactive. Active and inactive are the calls of the source. Unless noted, calls come from the whole dose curve; as a rule, active = well fitted curve in the direction sought with a large enough effect; inconclusive = small, poorly fitted or top-dose-only effect, or another doubt; inactive = no such curve, though single readings can be large; an effect the other way counts as inactive or inconclusive.
# What was measured:
# [1] = target: Aldehyde dehydrogenase, mitochondrial (Homo sapiens) (UniProt P05091); test: qHTS for Inhibitors of the Aldehyde Dehydrogenase Family (ALDH2) Confirmatory screens (AID 2061303; active = well fitted inhibition curve with a large enough effect; title and protocol of this record describe different tests; note: nearly all actives have a fitted effect of over 45% in size)
# [2] = target: Aldehyde dehydrogenase, mitochondrial (Homo sapiens) (UniProt P05091); test: qHTS for Inhibitors of the Aldehyde Dehydrogenase Family (ALDH2) Primary screen (AID 2061308); note: nearly all actives have a fitted effect of over 55% in size
# [3] = target: Retinaldehyde dehydrogenase 3 (Homo sapiens) (UniProt P47895); test: qHTS for Inhibitors of the Aldehyde Dehydrogenase Family (ALDH1A3) Confirmatory screens (AID 2061311); note: nearly all actives have a fitted effect of over 60% in size
# [4] = target: Retinaldehyde dehydrogenase 3 (Homo sapiens) (UniProt P47895); test: qHTS for Inhibitors of the Aldehyde Dehydrogenase Family (ALDH1A3) Primary screen (AID 2061315)
# [5] = qHTS for Inhibitors of the Aldehyde Dehydrogenase Family (ALDH1A2, ALDH1A3, ALDH2, ALDH3A1) (AID 2061307); note: nearly all actives have a fitted effect of over 50% in size; for potency: test system not described further here; potency is the fitted concentration of half-maximal effect
# [6] = target: Retinal dehydrogenase 2 (Homo sapiens) (UniProt O94788); test: qHTS for Inhibitors of the Aldehyde Dehydrogenase Family (ALDH1A2) Confirmation screens (AID 2061314); note: potency is the fitted concentration of half-maximal effect; nearly all actives have a fitted effect of over 65% in size
# [7] = target: Retinaldehyde dehydrogenase 3 (Homo sapiens) (UniProt P47895); test: qHTS for Inhibitors of the Aldehyde Dehydrogenase Family (ALDH1A3) Validation screen (AID 2061312); note: nearly all actives have a fitted effect of over 45% in size
# [8] = BET inhibitor-based combinations targeting novel dependencies in MECOM-rearranged (r) AML: MV-4-11 cell line (AID 2202233); note: nearly all actives have a fitted effect of over 45% in size; note: potency is the fitted concentration of half-maximal effect
# Procedure, shortened: (§1)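 Using pin-tool transfer, drugs were added in 11 doses to cells (500/well), incubated 48 hr, and assessed with CellTiter-Glo. Z-AUC is a mean-centring transformation applied separately to each screened line.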
# [9] = BET inhibitor-based combinations targeting novel dependencies in MECOM-rearranged (r) AML: HNT-34 cell line (AID 2202234); note: nearly all actives have a fitted effect of over 35% in size; note: potency is the fitted concentration of half-maximal effect
# Procedure, shortened: as §1
# [10] = BET inhibitor-based combinations targeting novel dependencies in MECOM-rearranged (r) AML: UCSD-AML1 cell line (AID 2202235); note: potency is the fitted concentration of half-maximal effect; nearly all actives have a fitted effect of over 40% in size
# Procedure, shortened: as §1
# [11] = BET inhibitor-based combinations targeting novel dependencies in MECOM-rearranged (r) AML: AML-191 cell line (AID 2202236; note: nearly all actives have a fitted effect of over 35% in size; note: potency is the fitted concentration of half-maximal effect)
# Procedure, shortened: (§2)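 Viability of cells (500 per well) is scored by luminescent CellTiter-Glo at 48 hr post-dosing. Eleven-point titrations are normalized to DMSO and empty controls and reduced to AUC values.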
# [12] = BET inhibitor-based combinations targeting novel dependencies in MECOM-rearranged (r) AML: AML-194 cell line (AID 2202237; note: nearly all actives have a fitted effect of over 40% in size; note: potency is the fitted concentration of half-maximal effect)
# Procedure, shortened: as §2
# [13] = BET inhibitor-based combinations targeting novel dependencies in MECOM-rearranged (r) AML: SET-2 cell line (AID 2202231); conditions: SET-2 AML cells viability, CellTiter-Glo luminescence, 48 h; viability: hits give low values, concentration not given here; note: nearly all actives have a fitted effect of over 35% in size; note: potency is the fitted concentration of half-maximal effect
# Procedure, shortened: as §2
# [14] = BET inhibitor-based combinations targeting novel dependencies in MECOM-rearranged (r) AML: OCI-AML3 cell line (AID 2202232); conditions: Potency: OCI-AML3 viability; note: nearly all actives have a fitted effect of over 35% in size; note: potency is the fitted concentration of half-maximal effect
# Procedure, shortened: as §2
structure (smiles),measurement,setting,value
CCOc1ccc(CCNC(=O)c2cc3cccnc3n2Cc2cccc(C)n2)cc1OCC,Potency,[1],inactive
same,Potency,[2],inactive
same,"activity change, negative = inhibition",[3],-11.9% [at 0.022 µM]
same,Potency,[4],inactive
O=C(CNC12CC3CC(CC(C3)C1)C2)c1ccc(Cl)cc1,Potency,[5],inactive
CC(=O)N(C)CC#CCN1CCC(O)CC1,Potency,[5],inactive
O=S(=O)(Nc1ccc(-c2ccccc2)cc1)c1ccc(NCc2cccc(Cl)c2O)cc1,Potency,[5],25200 nM (active)
same,Potency,[6],25200 nM (active)
same,Potency,[4],inactive
N[C@@]1(c2ccccc2Cl)CCC=CC1=O,Potency,[5],inactive
CNC(=O)N1N=C(c2ccc(N)cc2)c2cc3c(cc2CC1C)OCO3 (stereo not drawn),Potency,[2],inactive
same,Potency,[7],inactive
same,Potency,[4],inactive
COc1cccc(CNc2ccc(S(=O)(=O)Nc3nccs3)cc2)c1OC,Potency,[2],inactive
same,Potency,[4],inactive
CN(C)CCc1c[nH]c2ccc(CN3CCN(C)S3(=O)=O)cc12,Potency,[2],inactive
same,Potency,[7],inactive
same,Potency,[4],inactive
COC1CC(OC2CCC3(C)C(CCC4C3CCC3(C)C(C5=CC(=O)OC5)C(OC(C)=O)CC43O)C2)OC(C)C1OC1OC(CO)C(O)C(O)C1O (stereo not drawn),Potency,[2],inactive
CC[C@H]1/C=C\C=C/C[C@@H](C)[C@H](O)[C@@](C)(O)C(=O)[C@@H](C)[C@H](O)[C@@H](C)C(=O)[C@@H](C)[C@H](O)[C@@H](C)/C=C\C(=O)O[C@@H]2[C@H](C)[C@H](CC1)O[C@]1(CC[C@H](C)[C@H](C[C@@H](C)O)O1)[C@H]2C,Potency,[2],inactive
same,Potency,[7],inactive
same,Potency,[4],inactive
same,Potency,[8],26.3 nM (active)
same,Potency,[9],46.8 nM (active)
same,Potency,[10],7420 nM (active)
same,Potency,[11],1180 nM (active)
same,Potency,[12],2950 nM (active)
C=C(C)[C@@]12O[C@@H]1[C@@]1(C)C(=CC2=O)CC[C@@H](OC(C)=O)[C@@H]1C,Potency,[2],inactive
same,Potency,[4],inactive
COC1CC(O[C@H]2CC[C@]3(C)C4CC[C@]5(C)[C@@H](C6=CC(=O)OC6)[C@@H](OC(C)=O)C[C@]5(O)C4CC[C@@H]3C2)OC(C)C1O (stereo partly drawn),Potency,[2],inactive
O=C(N1CCOCC1)N1CCN(c2ccc(Cl)cc2)CC1,Potency,[2],inactive
same,Potency,[7],inactive
same,Potency,[4],inactive
C=C1C(=O)O[C@@H]2[C@H]3C(=C)[C@@H](O)C[C@H]3C(=C)C[C@@H](O)[C@@H]12,Potency,[2],inactive
Cn1cc(Cl)c(C2N=C(Nc3nc4ccccc4o3)NC3=C2C(=O)CCC3)n1 (stereo not drawn),Potency,[2],inactive
same,Potency,[4],inactive
Cc1cc(-c2nnc3n2CCCCC3)c(C)n1-c1ccc(Cl)cc1,Potency,[2],inactive
same,Potency,[4],inactive
CC1=CC(=O)[C@@H](O)[C@@]2(C)C1C[C@H]1OC(=O)[C@H](O)[C@@]3(O)[C@@H](C)[C@@H](O)[C@H](O)C2[C@@]13C (stereo partly drawn),Potency,[2],inactive
same,Potency,[4],inactive
CC(C)(C)[C@]1(O)C[C@@H]2OC(=O)C[C@@]23C(=O)O[C@@H]2OC(=O)[C@@H](O)[C@]213,Potency,[2],inactive
same,Potency,[4],inactive
Cn1cc(P(=S)(c2ccccc2)c2ccccc2)c2ccccc21,Potency,[2],inactive
same,Potency,[4],inactive
C/C(=C\c1csc(C)n1)[C@@H]1C[C@@H]2O[C@@H]2CCC[C@H](C)[C@H](O)[C@@H](C)C(=O)C(C)(C)[C@@H](O)CC(=O)O1,Potency,[2],inactive
same,Potency,[7],inactive
same,Potency,[4],inactive
same,Potency,[13],33.2 nM (active)
same,Potency,[14],20.9 nM (active)
same,Potency,[8],33.2 nM (active)
same,Potency,[10],18.6 nM (active)
COC1C(O)C(OC2CCC3(C=O)C(CCC4C3CCC3(C)C(C5=CC(=O)OC5)CCC43O)C2)OC(C)C1OC1OC(CO)C(O)C(O)C1O (stereo not drawn),Potency,[2],inactive
same,Potency,[4],inactive
CC[C@H]1C2CC3[C@@H]4N(C)c5ccccc5[C@]45C[C@@H]([C@H]2[C@H]5O)N3[C@@H]1O,Potency,[2],inactive
same,Potency,[4],inactive
CCOc1ccc(CCNC(=O)c2ccc(C(=O)c3ccccc3)cc2)cc1OCC,Potency,[2],inactive
same,Potency,[4],inactive
COC1CC(O[C@H]2CC[C@]3(C)C4CC[C@]5(C)[C@@H](C6=CC(=O)OC6)[C@@H](OC(C)=O)C[C@]5(O)C4CC[C@@H]3C2)OC(C)C1O[C@@H]1O[C@H](CO)[C@@H](O)[C@H](O)[C@H]1O (stereo partly drawn),Potency,[2],inactive
COc1cccc(CNc2ccc(S(=O)(=O)Nc3cccc(-c4ccccc4)c3)cc2)c1O,Potency,[2],inactive
same,Potency,[4],inactive
C#CC1(O)CCC2C3CCC4=CC(=O)CCC4=C3C=CC21C (stereo not drawn),Potency,[2],inactive
COc1ccccc1CN[C@H]1C2CCN(CC2)[C@H]1C(c1ccccc1)c1ccccc1,Potency,[2],inactive
same,Potency,[7],inactive
same,Potency,[4],inactive
CC(=O)N1N=C(c2ccc(N)cc2)c2cc3c(cc2C[C@H]1C)OCO3,Potency,[2],inactive
same,Potency,[7],inactive
same,Potency,[4],inactive
same,viability,[13],93.4%
same,Potency,[14],inactive
same,Potency,[8],inactive
same,Potency,[9],inactive
same,Potency,[11],inactive
same,Potency,[12],inactive
